Where “and” joins values, the source holds several entries; their conditions need not be identical. Equal values may be shown once. The campaign covered roughly 5,500 compounds. About 2,000 (36%) were called active. Inconclusive results (about 18%) are left out. Rule as the data show it: active = normalized growth mostly below about 0.91 (no sharp cut-off); inconclusive = no clear call, values can overlap the other calls; inactive = mostly above about 0.92. The list shows a part of the results.
Assay: chemical genetic growth profiling, strain panel (AID 1159580);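 also: tested at 20 µM; growth read once vehicle control cultures reached saturation at 30 °C; 1 = growth at the plate median or of vehicle wells; lower values mean less growth of the strain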
Details: S. cerevisiae deletion strains, growth OD

Measured: normalized growth

O=C(O)c1cc(=O)c2ccccc2[nH]1
inactive: locus YAL013W, strain DEP1, active compounds read low 0.991 and 1.01 | locus YAL021C, strain ccr4, active compounds read low 0.96 | locus YAL026C, strain drs2, active compounds read low 0.986 | locus YAL030W, strain snc1, active compounds read low 0.987 | locus YAL040C, strain CLN3, active compounds read low 0.998 | locus YBL061C, strain skt5, active compounds read low 0.972 | locus YBR009C, strain hhf1, active compounds read low 0.979 | locus YBR021W, strain FUR4, active compounds read low 1.02 | locus YBR023C, strain chs3, active compounds read low 0.98 | locus YBR171W, strain sec66, active compounds read low 0.975 | locus YBR229C, strain ROT2, active compounds read low 0.96 | locus YBR231C, strain swc5, active compounds read low 0.998 | locus YBR279W, strain paf1, active compounds read low 0.992 | locus YCL011C, strain gbp2, active compounds read low 0.986 | locus YCL016C, strain dcc1, active compounds read low 0.981 | locus YCL029C, strain bik1, active compounds read low 0.989 | locus YCL061C, strain MRC1 (second series), active compounds read low 0.992 | locus YCL061C, strain MRC1, active compounds read low 0.983 | locus YCL069W, strain vba3, active compounds read low 0.993 | locus YCR088W, strain abp1, active compounds read low 0.987 | locus YDL005C, strain med2, active compounds read low 0.975 | locus YDL035C, strain GPR1, active compounds read low 0.998 | locus YDL040C, strain nat1, active compounds read low 0.988 | locus YDL074C, strain BRE1, active compounds read low 0.986 | locus YDL101C, strain DUN1, active compounds read low 0.964 | locus YDL134C, strain PPH21, active compounds read low 0.972 | locus YDL185W, strain tfp1, active compounds read low 0.979 | locus YDL192W, strain arf1, active compounds read low 0.991 | locus YDR001C, strain nth1, active compounds read low 0.991 | locus YDR069C, strain doa4, active compounds read low 0.97 | locus YDR101C, strain arx1, active compounds read low 0.993 | locus YDR137W, strain rgp1, active compounds read low 1.02 | locus YDR150W, strain NUM1, active compounds read low 0.975 and 1.01 | locus YDR159W, strain sac3, active compounds read low 0.962 | locus YDR162C, strain NBP2, active compounds read low 0.99 | locus YDR195W, strain ref2 0.968 | locus YDR297W, strain sur2, active compounds read low 0.985 | locus YDR318W, strain mcm21, active compounds read low 0.99 | locus YDR334W, strain swr1, active compounds read low 0.984 | locus YDR335W, strain msn5, active compounds read low 0.99 | locus YDR363W, strain ESC2, active compounds read low 0.981 | locus YDR388W, active compounds read low 0.997 | locus YDR392W, strain spt3, active compounds read low 0.963 | locus YDR502C, strain sam2, active compounds read low 0.995 | locus YEL003W, strain gim4, active compounds read low 0.988 | locus YEL037C, strain rad23, active compounds read low 0.99 | locus YEL061C, strain CIN8 (second series), active compounds read low 0.993 | locus YEL061C, strain CIN8, active compounds read low 0.992 | locus YER002W, strain NOP16, active compounds read low 0.98 | locus YER015W, strain faa2, active compounds read low 0.984 | locus YER016W, strain bim1, active compounds read low 0.987 | locus YER110C, active compounds read low 0.978 | locus YER111C, strain swi4, active compounds read low 0.983 | locus YER155C, strain BEM2 (second series), active compounds read low 0.981 | locus YER155C, strain BEM2, active compounds read low 0.997 | locus YER167W, strain BCK2, active compounds read low 1 | locus YFR010W, strain ubp6, active compounds read low 0.977 | locus YGL078C, strain dbp3, active compounds read low 0.987 | locus YGL086W, strain mad1, active compounds read low 0.998 | locus YGL167C, strain pmr1, active compounds read low 0.973 | locus YGL173C, strain kem1, active compounds read low 0.986 | locus YGL227W, strain vid30, active compounds read low 0.984 | locus YGL240W, strain doc1, active compounds read low 0.987 | locus YGL248W, strain PDE1, active compounds read low 0.977 | locus YGL253W, strain hxk2, active compounds read low 0.988 | locus YGR078C, strain PAC10, active compounds read low 0.999 and 0.983 | locus YGR135W, strain pre9, active compounds read low 0.988 | locus YGR229C, strain SMI1, active compounds read low 1 | locus YGR252W, strain gcn5, active compounds read low 0.992 | locus YHR013C, strain ard1, active compounds read low 0.958 | locus YHR027C, strain rpn1, active compounds read low 1 | locus YHR030C, strain SLT2, active compounds read low 0.991 and 0.972 | locus YHR079C, strain IRE1 (second series), active compounds read low 0.989 | locus YHR079C, strain IRE1, active compounds read low 0.985 | locus YHR094C, strain hxt1, active compounds read low 0.996 | locus YHR129C, strain ARP1, active compounds read low 0.995 | locus YHR142W, strain chs7, active compounds read low 0.99 | locus YHR200W, strain rpn10, active compounds read low 0.987 | locus YIL066C, strain RNR3, active compounds read low 0.973 | locus YIL073C, strain SPO22, active compounds read low 0.95 | locus YIL125W, strain kgd1, active compounds read low 0.987 | locus YIR030C, strain dcg1, active compounds read low 0.983 | locus YJL092W, strain hpr5, active compounds read low 0.987 | locus YJL095W, strain BCK1 (second series), active compounds read low 0.973 | locus YJL095W, strain BCK1, active compounds read low 1.04 and 0.987 | locus YJL115W, strain asf1, active compounds read low 0.992 | locus YJL129C, strain trk1, active compounds read low 0.973 | locus YJL134W, strain LCB3, active compounds read low 0.982 | locus YJL154C, strain vps35, active compounds read low 0.98 | locus YJL164C, strain tpk1, active compounds read low 1.01 | locus YJL166W, strain qcr8, active compounds read low 0.998 | locus YJL168C, strain set2, active compounds read low 0.996 | locus YJL187C, strain SWE1 (second series), active compounds read low 0.967 | locus YJL187C, strain SWE1, active compounds read low 0.987 | locus YJR043C, strain POL32, active compounds read low 1 | locus YJR066W, strain TOR1, active compounds read low 0.88

Reference: PubChem BioAssay AID1159580 (chemical genetic matrix, 2015)
